From PubChem BioAssay (EPA / NIEHS)
Results filed as inconclusive are left out. The source made the active and inactive calls. The calls were made as follows: active = hit-call score of the fitted dose curve at least 0.9, where 1 is the maximum; inconclusive = response in the unintended direction; inactive = score below 0.9.

The molecules below were run against AR (gene 367) (UniProt P10275) (assay: ACEA_AR_agonist_80hr: ACEA Biosciences xCELLigence Real-Time Cell Analysis on Androgen Receptor Agonism for Proliferation (AID 2283783);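 also: hits increase impedance growth signal above DMSO baseline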).
Sequence of AR (gene 367) (P10275 whole entry, looked up): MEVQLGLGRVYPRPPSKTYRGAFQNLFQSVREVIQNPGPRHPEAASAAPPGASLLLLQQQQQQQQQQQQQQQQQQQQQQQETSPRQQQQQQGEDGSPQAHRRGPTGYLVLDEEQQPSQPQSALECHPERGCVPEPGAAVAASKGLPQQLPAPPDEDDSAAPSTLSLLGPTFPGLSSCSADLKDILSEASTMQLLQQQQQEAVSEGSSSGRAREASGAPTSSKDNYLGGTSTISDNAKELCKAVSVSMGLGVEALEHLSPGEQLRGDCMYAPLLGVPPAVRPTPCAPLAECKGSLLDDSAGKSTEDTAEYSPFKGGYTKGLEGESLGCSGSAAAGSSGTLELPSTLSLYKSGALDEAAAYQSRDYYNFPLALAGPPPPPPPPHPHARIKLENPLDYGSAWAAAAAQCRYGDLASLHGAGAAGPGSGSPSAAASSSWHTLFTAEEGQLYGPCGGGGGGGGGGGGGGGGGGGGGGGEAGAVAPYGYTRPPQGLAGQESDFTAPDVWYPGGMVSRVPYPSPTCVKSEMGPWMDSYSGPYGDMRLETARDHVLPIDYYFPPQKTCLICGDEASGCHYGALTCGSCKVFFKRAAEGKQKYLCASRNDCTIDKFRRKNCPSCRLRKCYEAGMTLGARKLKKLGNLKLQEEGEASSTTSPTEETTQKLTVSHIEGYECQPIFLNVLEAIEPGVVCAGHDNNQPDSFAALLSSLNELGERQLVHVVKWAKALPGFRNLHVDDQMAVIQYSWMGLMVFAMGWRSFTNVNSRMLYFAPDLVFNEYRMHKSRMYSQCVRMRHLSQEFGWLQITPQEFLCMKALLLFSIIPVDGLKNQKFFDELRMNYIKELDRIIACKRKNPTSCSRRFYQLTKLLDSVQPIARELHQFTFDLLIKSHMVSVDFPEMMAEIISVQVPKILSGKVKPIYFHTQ
Method: ACEA_AR_agonist is a cell-based, single-readout assay that uses 22Rv1, a human prostate cancer cell line, with measurements taken at 80 hours after chemical dosing in a 384-well plate, although TO5 and TO6 (mc0.srcf) used a 96-well plate. Differences in plate size can be ignored given data normalization.ACEA_AR_agonist_80hr is one of two assay component(s) measured or calculated from the ACEA_AR assay. It is designed to make measurements of real-time cell-growth kinetics, a form of growth reporter, as detected with electrical impedance signals by Real-Time Cell Electrode Sensor (RT-CES) technology.Data from the assay component ACEA_AR_agonist_80hr was analyzed in the positive analysis fitting direction relative to DMSO as the negative control and baseline of activity. Using a type of growth reporter, measures of the cells for gain-of-signal activity can be used to understand the signaling at the pathway-level as they relate to the geneAR Furthermore, this assay endpoint can be referred to as a primary readout, because this assay has produced multiple assay endpoints where this one serves a signaling function. To generalize the intended target to other relatable targets, this assay endpoint is annotated to the nuclear receptor intended target family, where the subfamily is steroidal.
The xCELLigence system Multi-E-Plate stations were used to measure the time-dependent response to chemicals. Each compound was tested in an eight-point, 1:4 serial dilution series starting at a maximum final concentration of 100 uM. A maximum starting concentration of 0.5% DMSO was present in the 100 uM chemical samples and was diluted along with the test article dilution series. The screen was performed in biological duplicate using two separate, 96-well, E-Plates 96 for each dilution series (n = 2). Positive controls (MG132 and testosterone) and a negative control (assay media) were tested in quadruplicate on each testing plate. […] Reference compounds were tested with 8 concentrations with 1:5 serial dilutions. All screening was carried out by ACEA Biosciences, Inc. (San Diego, CA). 22Rv1 cells purchased from ATCC were maintained in media supplemented with 10% fetal bovine serum (FBS). Before screening, 22Rv1 cells were preconditioned in assay medium. Cells were then detached and seeded in E-Plates 96 in assay medium. After overnight monitoring of growth once every hour, compounds were added to […] cells and remained in the medium until the end of the experiment. Cellular responses were then recorded once every 5 min for the first 5 h, and once every hour for an additional 100 h.
In the case of `c1ccc2[nH]c(-c3cscn3)nc2c1`, the outcome is reported as “inactive”.
In the case of `O=C(O)C1(C(=O)Nc2ccc(Cl)cc2Cl)CC1`, the outcome is reported as “inactive”.
`CN(C)C(=O)Nc1ccc(Cl)c(Cl)c1` was tested, and the outcome was “inactive”.
For `CCOC(=O)COc1cc(-n2ncc(C(F)(F)F)c(C)c2=O)c(F)cc1Cl`, the outcome was “inactive”.
For `CCCCOCCOCCOCc1cc2c(cc1CCC)OCO2`, the outcome was “inactive”.
With `CSC(=O)c1cccc2nnsc12` the outcome was “inactive”.
For `CC1(C)C(C=C(Cl)Cl)C1C(=O)OCc1cccc(Oc2ccccc2)c1` (stereo not given), the outcome was “inactive”.
`COC(=O)CSc1cc(N=c2sc(=O)n3n2CCCC3)c(F)cc1Cl` was tested, and the outcome was “inactive”.
`C[C@]12CC[C@@H]3c4ccc(O)cc4C[C@@H](CCCCCCCCCS(=O)CCCC(F)(F)C(F)(F)F)[C@H]3[C@@H]1CC[C@@H]2O` (stereo not given in full) was tested, and the outcome was “inactive”.
For `O=C(c1ccc(O)cc1O)c1ccc(O)cc1O`, the AC50 was 187 nM (active).
